Molecules are shown by their SMILES. About 83,000 compounds went through this panel and 20% of them were active in at least one assay; those are over-represented in the sample as a whole.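 In brief: 96-well plates, 48 h treatment, single concentration, percent growth endpoint.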 A number with no mark means an inactive call. Activity calls are given as the source filed them. How the source made its calls: active means growth percent below 10; inactive means the rest.

What all share (assay): NCI-60 one-dose screen, 48 h (100 = growth as untreated, 0 = no growth, -100 = all killed)
The subject of one experiment is RPMI-8226 leukemia. Conditions: 10 µM unless noted.
For another experiment, the system named is OVCAR-8 ovarian. The following applies: 10 µM unless noted.
A further experiment has as its system OVCAR-5 ovarian. Conditions: 10 µM unless noted.
In another experiment the test system is OVCAR-4 ovarian. Conditions: 10 µM unless noted.
Another experiment relates to IGROV1 ovarian. Conditions: 10 µM unless noted.
In the next experiment the test system is OVCAR-3 ovarian. The following applies: 10 µM unless noted.
For another experiment, the system named is HS 578T breast. Conditions: 10 µM unless noted.
A further experiment deals with NCI/ADR-RES ovarian. Conditions: 10 µM unless noted.
For the next experiment, the system named is T-47D breast. Conditions: 10 µM unless noted.
Another experiment concerns BT-549 breast. The following applies: 10 µM unless noted.
For another experiment, the system named is MDA-MB-435 melanoma. The following applies: 10 µM unless noted.
The next experiment has as its system SW-620 colon. The following applies: 10 µM unless noted.
For a further experiment, the system named is MCF7 breast. The following applies: 10 µM.
Another experiment relates to HCT-116 colon. Conditions: 10 µM unless noted.
Another experiment concerns HCC-2998 colon. The following applies: 10 µM unless noted.
The subject of another experiment is KM12 colon. The following applies: 10 µM unless noted.

Consider `CCCCCCn1c(=N)n(CC(O)COc2cccc(C)c2)c2ccccc21` (stereo not given), for which the growth in the experiment with RPMI-8226 leukemia was -24.8% (active); in the experiment on OVCAR-8 ovarian it was -67.1% (active); in the experiment with OVCAR-5 ovarian it was -7.84% (active); with OVCAR-4 ovarian it was -31.9% (active); with IGROV1 ovarian, -58.1% (active); in the experiment with OVCAR-3 ovarian, 23.3%. In addition, the growth is -5.09% (active) in the experiment on HS 578T breast; -2.54% (active) in the experiment with NCI/ADR-RES ovarian; 52.6% in the experiment on T-47D breast; 36.6% in the experiment on BT-549 breast; -77.3% (active) in the experiment with MDA-MB-435 melanoma; -65.9% (active) in the experiment with SW-620 colon. Further, the growth was -51.6% (active) with MCF7 breast, -33.8% (active) in the experiment with HCT-116 colon, -87.1% (active) in the experiment with HCC-2998 colon and -43.8% (active) in the experiment with KM12 colon.

`COc1ccc(/C=C/C(=O)c2ccc3cc(OC)c(OC)cc3c2)cc1OC`: the growth in the experiment with RPMI-8226 leukemia was 4.57% (active); in the experiment on OVCAR-8 ovarian, 11.4%; with OVCAR-5 ovarian, 29.6%; in the experiment on OVCAR-4 ovarian, 25.5%; in the experiment with IGROV1 ovarian, 53.8%; in the experiment on OVCAR-3 ovarian it was 15.5%. Besides, the growth with HS 578T breast is 77.2%; in the experiment on NCI/ADR-RES ovarian, 11.5%; in the experiment on T-47D breast it was 47.5%; with BT-549 breast, 33.9%; in the experiment on MDA-MB-435 melanoma it was 7.45% (active); with SW-620 colon it was 11.1%. For the same molecule, the growth was 25.9% in the experiment with MCF7 breast, 16.9% with HCT-116 colon, 48.6% in the experiment with HCC-2998 colon and 21.5% in the experiment on KM12 colon.

For the molecule `COc1cc(/C=C2\CN(C)C/C(=C\c3cc(CN4CCOCC4)c(O)c(OC)c3)C2=O)cc(CN2CCOCC2)c1O`, the growth with RPMI-8226 leukemia was 47.7%; in the experiment with OVCAR-8 ovarian, 20.1%; in the experiment on OVCAR-5 ovarian, 88.7%; in the experiment on OVCAR-4 ovarian, 58.9%; with IGROV1 ovarian, 57.8%; with OVCAR-3 ovarian, 22.2%. Further, the growth with HS 578T breast is 83.1%; in the experiment with NCI/ADR-RES ovarian, 94.7%; in the experiment with T-47D breast, 84.5%; with BT-549 breast it was 94%; in the experiment on MDA-MB-435 melanoma it was 29.2%; in the experiment on SW-620 colon, 48%. The growth was 19.5% in the experiment with MCF7 breast, 21.1% with HCT-116 colon, 91% in the experiment with HCC-2998 colon and 37.4% in the experiment with KM12 colon.

As to `S=C1NC2(c3ccccc3)CCC(=S)N2c2ccccc21` (stereo not given), the growth in the experiment with RPMI-8226 leukemia was 103%; with OVCAR-8 ovarian it was 100%; in the experiment with OVCAR-5 ovarian, 103%; in the experiment with OVCAR-4 ovarian it was 105%; in the experiment on IGROV1 ovarian, 106%; with OVCAR-3 ovarian it was 119%. Moreover, the growth in the experiment with HS 578T breast is 101%; in the experiment on NCI/ADR-RES ovarian, 109%; in the experiment on T-47D breast it was 106%; with BT-549 breast, 107%; in the experiment with MDA-MB-435 melanoma, 101%; in the experiment with SW-620 colon it was 108%. Further, the growth with MCF7 breast is 108%; with HCT-116 colon it was 103%; with HCC-2998 colon it was 127%; in the experiment with KM12 colon, 108%.

Take `Cc1cc2c(c(C)c1Cl)C(=O)/C(=C/c1ccco1)O2`: the growth in the experiment on RPMI-8226 leukemia was 87%; in the experiment on OVCAR-8 ovarian it was 102%; in the experiment on OVCAR-5 ovarian it was 114%; with OVCAR-4 ovarian, 63.3%; with IGROV1 ovarian, 59.2%; in the experiment with OVCAR-3 ovarian, 104%. The growth in the experiment on HS 578T breast was 98.8%; in the experiment with NCI/ADR-RES ovarian, 104%; in the experiment on T-47D breast, 47.5%; in the experiment with BT-549 breast it was 103%; with MDA-MB-435 melanoma it was 100%; with SW-620 colon, 108%. Also, the growth in the experiment on MCF7 breast was 24.7%; in the experiment with HCT-116 colon it was 98.7%; with HCC-2998 colon, 97.6%; with KM12 colon, 75.9%.

For the molecule `O=C1/C(=C\c2ccc[nH]2)c2ccccc2N1c1ccccc1`, the growth with RPMI-8226 leukemia is 94.4%; in the experiment with OVCAR-8 ovarian, 102%; in the experiment with OVCAR-5 ovarian, 87.9%; with OVCAR-4 ovarian it was 67.7%; with IGROV1 ovarian, 84.5%; in the experiment with OVCAR-3 ovarian, 112%. Moreover, the growth with HS 578T breast is 92.3%; in the experiment on NCI/ADR-RES ovarian, 90.2%; in the experiment on T-47D breast, 64.9%; with BT-549 breast it was 78.9%; in the experiment with MDA-MB-435 melanoma, 108%; in the experiment on SW-620 colon it was 97%. In addition, the growth in the experiment with MCF7 breast was 19.5%; with HCT-116 colon, 95.1%; in the experiment with HCC-2998 colon it was 93.6%; with KM12 colon it was 95.7%.

As to `COc1ccc(/C(C#N)=C/c2nc3c(N4CCOCC4)nc(Cl)nc3n2C)cc1OC`, the growth in the experiment with RPMI-8226 leukemia was -7.23% (active); with OVCAR-8 ovarian, 14.5%; in the experiment with OVCAR-5 ovarian it was 33.3%; with OVCAR-4 ovarian, -25% (active); in the experiment on IGROV1 ovarian, 3.01% (active); with OVCAR-3 ovarian, -86.1% (active). Besides, the growth in the experiment on HS 578T breast was 13.2%; in the experiment with NCI/ADR-RES ovarian, 11.7%; in the experiment with T-47D breast, -17.1% (active); in the experiment on BT-549 breast, -15.7% (active); in the experiment with MDA-MB-435 melanoma it was -64.5% (active); in the experiment with SW-620 colon, -53.7% (active). Further, the growth in the experiment on MCF7 breast was 6.49% (active); in the experiment with HCT-116 colon it was -73.2% (active); in the experiment on HCC-2998 colon, 2.12% (active); with KM12 colon, -0.417% (active).

Consider `O=C(NCc1ccccc1)C1CN(c2ccc(Cl)cc2)N(c2ccc(Cl)cc2)C1=O` (stereo not given), for which the growth in the experiment on RPMI-8226 leukemia was 85.5%; in the experiment on OVCAR-8 ovarian it was 86.5%; in the experiment on OVCAR-5 ovarian, 95.2%; in the experiment on OVCAR-4 ovarian it was 88.3%; with IGROV1 ovarian, 92.1%; in the experiment on OVCAR-3 ovarian, 51.7%. Besides, the growth in the experiment on HS 578T breast is 74.7%; in the experiment on NCI/ADR-RES ovarian, 69.9%; in the experiment on T-47D breast, 63.9%; in the experiment on BT-549 breast, 83.4%; with MDA-MB-435 melanoma, 3.28% (active); in the experiment with SW-620 colon, 60.8%. The growth in the experiment with MCF7 breast is 49.8%; in the experiment with HCT-116 colon, 83.8%; in the experiment on HCC-2998 colon, 99.4%; with KM12 colon it was 59.8%.

Take `Cc1ccc2cccc(Oc3ccc(Nc4ncnc5onc(-c6ccccc6)c45)cc3)c2n1`: the growth with RPMI-8226 leukemia was 111%; with OVCAR-8 ovarian it was 91%; in the experiment with OVCAR-5 ovarian it was 94.6%; in the experiment on OVCAR-4 ovarian it was 71.9%; in the experiment with IGROV1 ovarian it was 77.2%; in the experiment with OVCAR-3 ovarian, 93.8%. The growth in the experiment on HS 578T breast was 89.4%; in the experiment with NCI/ADR-RES ovarian it was 87.3%; with T-47D breast, 65.2%; in the experiment on BT-549 breast, 93.3%; in the experiment on MDA-MB-435 melanoma, 79.9%; in the experiment on SW-620 colon, 87%. The growth was 79.5% in the experiment on MCF7 breast, 58.5% in the experiment on HCT-116 colon, 100% in the experiment with HCC-2998 colon and 63.8% with KM12 colon.

In the case of `CCOC(=O)c1c2c(n3cccc(Cl)c13)C(=O)c1ncccc1C2=O`, the growth in the experiment on RPMI-8226 leukemia was 61.2%; with OVCAR-8 ovarian, 12%; in the experiment with OVCAR-5 ovarian, 84.1%; in the experiment with OVCAR-4 ovarian, 23.5%; in the experiment with IGROV1 ovarian, 61.9%; with OVCAR-3 ovarian, 5.39% (active). Besides, the growth is 61.3% in the experiment on HS 578T breast; 38.3% in the experiment with NCI/ADR-RES ovarian; 75.9% in the experiment on T-47D breast; 69.2% in the experiment with BT-549 breast; 79.9% in the experiment with MDA-MB-435 melanoma; 36.4% with SW-620 colon. The growth with MCF7 breast is 43.3%; in the experiment on HCT-116 colon, 8.41% (active); in the experiment with HCC-2998 colon it was 46%; in the experiment on KM12 colon, 46.3%.

(Values after PubChem BioAssay (NCI).)
